# Assay results reported in PubChem BioAssay AID2551 (National Center for Advancing Translational Sciences (NCATS), 2010).
# The campaign covered roughly 310,000 compounds. About 17,000 (5.5%) were called active. Roughly 11% stayed inconclusive and do not appear here. The sample as a whole holds a higher share of actives than the screen did. A number with no mark means an inactive call. Calls follow the shape of the dose curve; as a rule, active = well fitted inhibition curve with a large enough effect; inconclusive = small, poorly fitted or top-dose-only effect, or effect the other way; inactive = no such curve, though single readings can be large or run the other way.
# Biological target: Nuclear receptor ROR-gamma (Mus musculus) (UniProt P51450)
# Sequence (P51450 whole entry, looked up): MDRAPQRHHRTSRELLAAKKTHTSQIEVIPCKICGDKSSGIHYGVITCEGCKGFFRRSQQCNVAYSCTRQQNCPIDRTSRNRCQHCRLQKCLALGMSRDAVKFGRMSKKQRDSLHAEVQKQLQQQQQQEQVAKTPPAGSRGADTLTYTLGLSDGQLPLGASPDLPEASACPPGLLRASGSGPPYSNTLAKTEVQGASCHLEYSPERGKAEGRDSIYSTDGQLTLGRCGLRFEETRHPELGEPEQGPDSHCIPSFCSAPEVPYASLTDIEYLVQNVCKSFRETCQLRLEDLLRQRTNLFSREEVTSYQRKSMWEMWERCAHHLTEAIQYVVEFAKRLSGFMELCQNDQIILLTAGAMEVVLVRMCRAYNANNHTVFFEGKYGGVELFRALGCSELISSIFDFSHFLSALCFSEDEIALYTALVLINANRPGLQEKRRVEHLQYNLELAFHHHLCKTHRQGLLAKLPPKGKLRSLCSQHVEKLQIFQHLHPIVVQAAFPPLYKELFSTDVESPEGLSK
# Test: qHTS for inhibitors of ROR gamma transcriptional activity; also: nearly all actives have a fitted effect of over 60% in size
# Conditions: Drosophila S2 Gal4-RORgamma UAS-luciferase reporter, 20 h; series mostly up to 53.6 µM; activity change, negative = inhibition: at the top concentration
# Summary of the method: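 Read-out: Photinus luciferase luminescence; inhibitors lower reporter signal. Insect Schneider cells with Gal4-ROR gamma fusion under metallothionein promoter, UAS reporter; 700 uM final copper sulfate induction, 20 hr, ambient temperature.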
# % is scaled to controls: 0 for no effect and ±100 for the full control effect; potency is read from the fitted curve at half-maximal effect.
Compound,"activity change, negative = inhibition",Potency
COc1ccc(-c2nc(CS(=O)CC(=O)NCc3cccnc3)c(C)o2)cc1OC (configuration not stated),–,11.2 µM (active)
C/C(=N\NC(=O)Cc1ccc(Br)cc1)c1cccnc1,19.1%,–
CN1C(=O)c2ccc(C(=O)Nc3ccc(Br)cn3)cc2C1=O,10.1%,–
NS(=O)(=O)c1ccc(CCNC(=O)c2nc(CS(=O)(=O)c3ccc(Cl)cc3)no2)cc1,6.38%,–
Oc1ccc(CN2CCN(c3ncccn3)CC2)cc1,-16.9%,–
COc1ccc(S(=O)(=O)N2CCOCC2)cc1C(=O)Nc1nc2ccccc2s1,-12.9%,–
CCOCCCN(C)C1CCN(C(=O)c2oc3ccccc3c2NC(=O)COc2cccc(C)c2)CC1,-0.451%,–
COCC1CCN(C(=O)C2CCC(=O)N(CC3CCCCC3)C2)CC1 (configuration not stated),-17%,–
Cc1cc2c(cc1S(=O)(=O)NCc1ccc(Cl)cc1)OCC(=O)N2,6.35%,–
COc1ccc(/C=N/NC(=O)c2cccc(C(F)(F)F)c2)cc1,–,12.6 µM (active)
Cc1cccc(NC(=O)CCN2CC(C)CC(C)C2)c1 (configuration not stated),-3.81%,–
COc1cc(/C=N/NC(=O)CNC(=O)c2ccncc2)ccc1OC(C)=O,5.03%,–
COc1ccccc1Oc1nc(-c2cccnc2)nc2ccccc12,-19.1%,–
Cc1cccc(NC(=S)NC(=O)c2ccc(Br)o2)c1,–,2.82 µM (active)
Cc1cc2[nH]ncc2cc1NC(=S)NC(=O)c1ccccc1,-29.8%,–
O=C(c1ccc(CS(=O)(=O)c2ccccc2)o1)N1CCN(c2ccccc2)CC1,18.4%,–
CCCCOc1ccc(C(=O)NCc2ccncc2)cc1,15.1%,–
CC(C(=O)NC1CCCCC1)N1C(=O)c2cccc3cccc1c23 (configuration not stated),3.12%,–
COc1ccc(NC(=O)NN2CCN(C)CC2)c(OC)c1,10.2%,–
COc1cccc(-n2cc(C(=O)O)c3ccccc3c2=O)c1,-16.1%,–
CN(C)c1ccc(/C=N/Nc2cc(N3CCOCC3)nc(N3CCOCC3)n2)cc1,25.9%,–
COC(=O)c1ccc(Nc2ncnc3sccc23)cc1,38.8%,–
COc1ccc(/C=C2\SC(=O)N(CCC(=O)NCCCn3ccnc3)C2=O)cc1,-6.56%,–
CCOC(=O)N1CCN(C(=O)C(C)NC(=O)c2ccco2)CC1 (configuration not stated),10.7%,–
COc1cccc(NC(=O)C2C(c3ccccc3)C2(Cl)Cl)c1 (configuration not stated),27.3%,–
CCC1(C)Cc2c(sc3nc(SC)nc(N)c23)CO1 (configuration not stated),1.66%,–

Compound,"activity change, negative = inhibition",Potency
Cc1[nH]c2ccc(S(N)(=O)=O)cc2c1C,-1.39% [at 10 µM],–
CC(C)(C)c1ccc(CN2C(=O)c3ccccc3S2(=O)=O)cc1,22.5%,–
Cc1cc(-c2nnc(SCC(=O)Nc3ccc(S(N)(=O)=O)cc3)n2N)n[nH]1,-28.9%,–
CCCCNC(=O)c1c[nH]c2ccc(S(=O)(=O)Nc3ccc(OCC)cc3)cc2c1=O,–,7.94 µM (active)
O=C1CCN(Cc2ccccc2)CCN1[C@H](CSc1ccccc1)c1ccccc1,6.36%,–
OCC(CO)NC1C[C@](O)(CO)[C@@H](O)[C@H](O)[C@H]1O (some centres not stated),4.55% [at 10 µM],–
CC1=NN(C(=O)CCCc2ccccc2)C(O)(C(F)(F)F)C1 (configuration not stated),–,4.47 µM (active)
CCc1ccc(NC2Nc3cc(C)nn3S2)cc1 (configuration not stated),–,1.58 µM (active)
Cc1nnc(N/N=C/c2cccs2)[nH]c1=O,13.8%,–
CC(C)C[C@H](NC(=O)C1CCC(CNC(=O)[C@@H]2CCCN2C(=O)OC(C)(C)C)CC1)C(=O)O (some centres not stated),-27.2%,–
COc1ccccc1NC(=O)C1=C(C)Nc2nc3ccccc3n2C1c1cccs1 (configuration not stated),–,11.2 µM (active)
Cc1nnc(NC(=O)/C=C/c2ccco2)s1,-0.0186%,–
CC1CCN(CCCn2c(SCC(=O)NC3CCCC3)nc3ccccc3c2=O)CC1,-15.6%,–
COc1ccc(C(=O)Nc2ccccc2C(=O)N/N=C/c2ccc(O)c(OC)c2)cc1,–,0.199 µM (active)
COc1ccc2oc(C(=O)NCC(Cc3ccccc3)N(C)C)c(C)c2c1 (configuration not stated),-17.4%,–
COc1ccc(CCC(C)N2CCc3ccccc3C2)cc1 (configuration not stated),9.94%,–
Nc1nnn(CC(=O)N/N=C/c2ccc(O)cc2)n1,-0.319%,–
CCOc1cccc(/C=N/N2C(=O)CSC2=S)c1O,–,3.16 µM (active)
CN(C(=O)c1cccc(OC2CCN(S(=O)(=O)N(C)C)CC2)c1)C1CCOC1 (configuration not stated),10.1%,–
Cc1ccc(C(=O)CNc2ccc(F)cc2)cc1,0.535%,–
COc1ccc(C(=O)Nc2cccnc2)cc1C(=O)Nc1cccnc1,18.5%,–
CCc1ccccc1N1CN(Cc2ccco2)CNC1=S,–,4.47 µM (active)
Cc1cccc(NC(=O)/C(=C\c2ccco2)NC(=O)c2ccccc2)c1,-0.0873%,–
CCc1ccccc1NC(=O)NCCN1CCCCC1,8.95%,–
COCCn1cnc2c1c(=O)n(Cc1ccc(Br)cc1)c(=O)n2Cc1ccccc1,-20.4%,–
COc1ccc(C2/C(=C(/O)c3ccc4c(c3)CC(C)O4)C(=O)C(=O)N2Cc2ccncc2)cc1 (configuration not stated),-8.85%,–

Compound,"activity change, negative = inhibition",Potency
CCc1c(C)nc(SCC(=O)NC2CCCC2)[nH]c1=O,-5.4%,–
Cc1cccc(NC(=O)NC2(C)CCS(=O)(=O)C2)c1 (configuration not stated),-32.9%,–
Cc1cc(NC(=O)CCC(=O)N(CC(=O)NC2CCCC2)c2ccc(F)cc2)no1,-6.99%,–
COc1cccc(NC(=O)CN(C)C(=O)Cc2ccc(Cl)cc2Cl)c1,3.05%,–
CC(=O)NC(=S)Nc1ccc(NC(=O)c2cccnc2)cc1,28.8%,–
O=C(O)/C=C/C(=O)Nc1ccc(F)cc1F,10.8%,–
CCOC(=O)c1[nH]cnc1C(=O)Nc1ccccc1C,–,12.6 µM (active)
O=c1c2ccccc2[nH]c(=S)n1CCN1CCC(=C(c2ccc(F)cc2)c2ccc(F)cc2)CC1,–,11.2 µM (active)
C=CCOc1ccccc1/C=N/NC(=O)Cc1ccccc1,-31.9%,–
CCCc1cc(=O)[nH]c(SCC(=O)Nc2sc3c(c2C#N)CCCC3)n1,33.4%,–
Cc1ccc(C2C3=C(Nc4[nH]n(-c5ccccc5)c(=O)c42)c2ccccc2C3=O)cc1 (configuration not stated),-1.07%,–
COc1ccc(C(C(=O)NC2CCCC2)N(CCCO)C(=O)Cn2nnc(-c3ccc(C)o3)n2)cc1 (configuration not stated),-14.8%,–
COc1ccc(C2=NOC3(CC(=O)N(c4ccc(C)cc4)C3=O)C2)cc1 (configuration not stated),3.77%,–
Cc1cc(C)nc(SCC(=O)c2ccc(Cl)cc2)n1,-15.7%,–
CCOC(=O)c1ccc(NC(=O)c2ccc(NC(=O)C3CCCO3)cc2)cc1 (configuration not stated),-2.12%,–
Cc1ccc(OC(=O)c2cncc(Br)c2)c(C)c1,-23% [at 1.91 µM],–
Cn1cccc1/C=N/NC(=O)CNc1cccc2ccccc12,1.27%,–
COc1c(C)cccc1C(=O)Nc1cc(Cl)ccc1N1CCOCC1,1.38%,–
Cc1ccc(NS(=O)(=O)c2c(C)[nH]c(C)c2C(=O)N2CCCCC2)c(C)c1,12.8%,–
CC(NC(=S)NNS(=O)(=O)c1ccc(C(C)(C)C)cc1)c1ccccc1 (configuration not stated),–,8.91 µM (active)
CCOc1ccc(-c2noc(CCC(=O)NC3CCCC3)n2)cc1OC,13.1%,–
CCOC(=O)N1CC=C2C(C#N)=C(N)C(C#N)(C#N)[C@H](c3cccs3)[C@H]2C1,-18.5%,–
Cc1ccccc1CN1CCNC(=O)C1CC(=O)NCCC1=CCCCC1 (configuration not stated),6.29%,–
COc1cccc(C(=O)N/N=C(\C)c2cccc(NC(=O)c3ccc(F)cc3)c2)c1OC,19%,–
CN1CCN(C(=O)c2ccccc2NC(=O)COc2ccccc2Cl)CC1,7.86%,–
O=C1CCN(C(=S)NCCc2ccccc2)CC1,6.62%,–

Compound,"activity change, negative = inhibition",Potency
Cc1ccc(C(=O)NC2CCN(C(=O)Nc3ccc(F)cc3)CC2)cc1,3.29%,–
CCOc1ccccc1NC(=O)Cn1ncc2ccc([N+](=O)[O-])cc21,-2.79%,–
COc1ccc(-n2nnnc2-c2nc3ccccc3s2)cc1,–,12.6 µM (active)
Cc1ccc(NC(=S)N(CCCN2CCC(C)CC2)Cc2ccco2)cc1,-10.4%,–
Cc1ccc(-n2[nH]c(C)c(/C=N/NC(=O)c3cccc([N+](=O)[O-])c3)c2=O)cc1C,–,1.12 µM (active)
CNC(=O)[C@]1(C(F)(F)F)C[C@H](CCc2ccccc2)CCCO1,42.9%,–
Cc1ccccc1NC(=O)c1cc(S(=O)(=O)Nc2cccc(C(=O)O)c2)ccc1Cl,13.3%,–
O=C(CCCCCn1c(=S)[nH]c2ccsc2c1=O)NC1CCCCC1,–,11.2 µM (active)
COc1ccc(C(=O)NC(=S)Nc2ccc(N3CCCC3)cc2)cc1OC,–,0.447 µM (active)
CCC(Cc1ccccc1)NS(=O)(=O)c1ccc2c(c1)NC(=O)CS2 (configuration not stated),17.2%,–
Cc1cc(CNC(=O)C2CCC(=O)N(CCc3ccc(Cl)cc3)C2)no1 (configuration not stated),0.942%,–
CC1CCN(C(=S)NC(=O)c2ccccc2Br)CC1,–,0.562 µM (active)
Cc1nnc(SCC(=O)N2CCN(c3ccccc3)CC2)n1-c1ccccc1,18.7%,–
O=C(c1noc2c1CCCC2)N1CCc2ccccc2C1,21%,–
CCn1c(=O)cc(OCC(=O)NCCCN2CCN(c3cccc(Cl)c3)CC2)c2ccccc21,-17.4%,–
Cc1nnc(SCC(N)=O)n1CC1CCCO1 (configuration not stated),0.52%,–
CN(C)CCCN(C(=O)c1ccc(S(=O)(=O)N2CCCCCC2)cc1)c1nc2ccc(Br)cc2s1,–,2.82 µM (active)
Cc1ccc(S(=O)(=O)Nc2ccc3ncccc3c2)cc1,-8.13%,–
Cc1ccccc1OCC(=O)Nc1nnc(S(=O)(=O)N2CCCC2)s1,14.6%,–
COc1ccc(NC(=O)CCC(=O)Nc2nnc(C3CCCCC3)s2)cc1,-27.8%,–
Cc1cc(=O)oc2cc(OCC(=O)Nc3nnc(C4CC4)s3)ccc12,-12.9%,–
CCCOc1ccc(C(=O)NCCc2ccccc2)cc1,–,11.2 µM (active)
Cc1cccc2c1cnn2C(=O)CCC(=O)NC1CCCCC1,11.6%,–
Cc1nc(NC(=O)c2ccc3c(c2)OCCO3)ccc1Br,-8.45%,–
